# Target: NOL7
# Assay: pooled miR-30 sensor sort-seq; sequence = guide strand
# Conditions: shRNA
row,Sequence,sensor-assay potency score (higher = more potent)
1,TTTTTGTACTTTAACTTTCTTG,-0.529
2,TTCGATGAACAGCTCCTCGCGT,-0.6
3,TAACTTCTTTCACCTTTCCTGG,-0.398
4,TTAGTCTGTGAAGCTGTGGTTA,-0.246
5,TTAACTTCTTTCACCTTTCCTG,-0.368
6,AACTTATTTACAGTAGTCCTGT,-0.21

# Target: NOLC1
# Assay: as above
# Conditions: shRNA
row,Sequence,sensor-assay potency score (higher = more potent)
1,TTAGCTTTCTTAGCCACTGGTC,-0.169
2,TTGACCTGGACAGAGATTGAGC,-0.52
3,TTTAGTCTGAGCTTTAACTGTC,0.463
4,TTAGGTACAGTCTTCTTGGGGG,0.125
5,TTTAGGTACAGTCTTCTTGGGG,-0.268
6,TTGCTTTTTAGGTACAGTCTTC,-0.681
7,TAACTTTCGCTCTGGGACCTTG,-0.857
8,TTTGGTGAACTTCAAAACCTGA,-0.529
9,TTGCTTTAGAGACTACTGCCTT,-0.589
10,TTGCCTGTAACTTTCGCTCTGG,0.151

# Target: NOMO3
# Assay: as above
# Conditions: shRNA
row,Sequence,sensor-assay potency score (higher = more potent)
1,TTGGTGTACAGCTTTATCTCGA,0.0866
2,TTCACCTTCCTCATTGCCGTTT,-0.31
3,TATCTGACCACAGACACTGAAC,-1.06
4,TAACTCATCTACCATCTCCTGC,-0.337
5,TGTTGCAACAATGTCAGCCAGC,-0.925
6,TATGATGTTTACATCATCGATG,-0.855
7,TTGATCTCCACGTCCGACTTGA,0.49
8,TTGTCTCTTTGCATCTTCTGGG,-0.0196
9,TAGAACGCTTGCTCAAACCGGT,0.161
10,TTATTCATCTGCTTGACGGTGT,0.998
11,TAACAGTGATTTTCTCTCCAGA,-0.602
12,TAAAGCTTGACCCATAACGTAG,-0.74
13,TTTGGTGCAATTTTGATGGTGA,0.652
14,TTATTTTGTATTTTCCAGGGAG,0.546
15,TTGTCTTCTGTTTCTTGGCTTG,-0.491
16,TGGAACACCATCTCCTTCGGGT,-0.53

# Target: NOTCH4
# Assay: as above
# Conditions: shRNA
row,Sequence,sensor-assay potency score (higher = more potent)
1,TTGGCTGAACAGAAGTCCCGAA,-0.0674
2,TTGGGACTGACAAGCATCGAGT,-0.743
3,TATATAGGAAAGAACATCTTAC,0.0056
4,TTCTTGGTTCCAACTTAGGGGT,-0.898
5,TTGGTGAGCGACGTCCGCCGGC,-0.551
6,TTGAGCAGTTCTGTCCATCGTA,0.59
7,TTAGGGTTCTTAAATAGCGATA,-1.36
8,TAGGGGTACACCATGTCCCTGC,0.0292

# Reference: the OligoGym collection
